Measured values published in article PMC4336329 (PLoS ONE, 2015).
Out of some 310,000 compounds screened, about 2,200 (0.71%) showed an effect of 50% or more. The effect is printed as a negative number. What follows is part of a selection rich in strong results, with near analogues and random picks from the rest.

biological target: human ether-à-go-go-related gene (hERG) potassium channel (human, UniProt Q12809); test: primary screen, population patch clamp on CHO cells stably expressing hERG; higher = less effect of the substance
Experimental: Briefly, Chinese hamster ovary (CHO) cells stably expressing the hERG channel were dislodged from tissue culture flasks and dispensed into PPC plates. […] During the recording, background leak currents were estimated by a 100 ms step to -80 mV from an initial holding potential of -70 mV and subtracted from the subsequent current measurement. The campaign was conducted in two phases using slight differences in recording protocol. In the first phase, the initial voltage pulse used a 100 ms step to -30 mV from a holding potential of -70 mV, a 2 s conditioning step to +25 mV, and a 2 s test step to -30 mV. During the second phase of the screen, the potential during the conditioning step was raised to +45 mV. In both phases of the campaign, a secondary voltage pulse was applied using the same parameters as the second phase initial pulse. The initial and secondary pulses were applied in the absence of compound, and upon application of 1 μM and 10 μM test concentrations. Small molecule effects on hERG current density were quantified by […].

Sequence of human ether-à-go-go-related gene (hERG) potassium channel (Q12809 whole entry, looked up): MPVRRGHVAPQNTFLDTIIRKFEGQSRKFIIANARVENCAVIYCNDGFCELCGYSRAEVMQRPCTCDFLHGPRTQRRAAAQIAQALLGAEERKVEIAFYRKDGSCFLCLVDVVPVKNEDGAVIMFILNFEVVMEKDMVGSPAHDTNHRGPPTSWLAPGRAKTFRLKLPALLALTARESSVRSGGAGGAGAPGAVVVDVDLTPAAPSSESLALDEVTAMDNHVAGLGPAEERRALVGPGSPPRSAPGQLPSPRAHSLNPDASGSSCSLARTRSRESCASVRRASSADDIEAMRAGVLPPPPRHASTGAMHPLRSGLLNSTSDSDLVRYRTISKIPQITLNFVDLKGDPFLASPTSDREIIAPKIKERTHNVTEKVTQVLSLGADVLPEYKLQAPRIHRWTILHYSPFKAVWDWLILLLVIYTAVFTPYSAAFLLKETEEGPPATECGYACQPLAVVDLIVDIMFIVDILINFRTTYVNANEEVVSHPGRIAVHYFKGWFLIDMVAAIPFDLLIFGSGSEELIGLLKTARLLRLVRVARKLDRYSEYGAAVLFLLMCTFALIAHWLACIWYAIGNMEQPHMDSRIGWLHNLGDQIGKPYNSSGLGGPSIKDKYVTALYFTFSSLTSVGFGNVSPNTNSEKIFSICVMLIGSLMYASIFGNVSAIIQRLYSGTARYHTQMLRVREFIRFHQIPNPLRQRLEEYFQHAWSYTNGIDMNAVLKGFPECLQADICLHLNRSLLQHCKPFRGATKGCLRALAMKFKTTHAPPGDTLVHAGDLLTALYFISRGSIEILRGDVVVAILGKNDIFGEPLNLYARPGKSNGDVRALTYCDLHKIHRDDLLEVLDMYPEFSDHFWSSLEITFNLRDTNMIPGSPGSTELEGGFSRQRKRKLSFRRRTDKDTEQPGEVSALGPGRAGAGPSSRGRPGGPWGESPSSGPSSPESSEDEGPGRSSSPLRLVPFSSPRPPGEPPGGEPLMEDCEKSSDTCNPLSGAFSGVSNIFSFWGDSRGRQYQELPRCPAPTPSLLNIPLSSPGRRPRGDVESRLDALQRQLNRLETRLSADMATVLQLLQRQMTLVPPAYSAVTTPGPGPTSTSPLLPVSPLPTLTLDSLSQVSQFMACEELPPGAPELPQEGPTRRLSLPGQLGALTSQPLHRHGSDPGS

| Structure (SMILES) | hERG current change (%, negative = inhibition) at 1uM |
| --- | --- |
| O=C1N(Cc2cccc(Cl)c2)C[C@@H]2C[C@@H](c3cccn3-c3nccs3)N3CCC[C@@]123 | -19.2% |
| Nc1nc(N2CCCCC2)nc(N(c2ccccc2)c2ccccc2)n1 | 15.2% |
| CC(C)c1ccc(CNc2ccc([N+](=O)[O-])cn2)cc1 | 9.11% |
| Cc1nn2c(-c3ccccc3)ccnc2c1-c1ccccc1 | 7.57% |
| COC(=O)c1ccc2nc(NC(=O)CN3C(=O)CCC3=O)sc2c1 | 14.3% |
| CCOC(=O)C1(CCOc2ccccc2)CCN(Cc2ccccc2O)CC1 | -8.86% |
| O=C(/C=C/c1ccoc1)c1ccccc1O | 3.71% |
| O=C(c1ccccc1)N1CCN(c2ccccc2F)CC1 | 9.77% |
| CC1CCN(CCCNC(=O)c2cc3sccc3n2C)CC1 | -23.6% |
| O=C(NC1CCCCC1)C1CCN(c2nnnn2-c2ccccc2)CC1 | 3.39% |
| COc1ccc(-c2nc(CS(=O)CC(=O)NCc3ccco3)c(C)o2)cc1 (centres unmarked) | -1.89% |
| O=C(Nc1ccnn1C1CCN(Cc2ccccc2OCCO)CC1)c1cccc(F)c1 | -6.97% |
| CCCC(=O)Nc1cc(C(=O)O)ccc1Sc1ccc(C)cc1 | 10.9% |
| Cc1ccc2nc(CSc3nnc(-c4ccco4)o3)cc(=O)n2c1 | -54% |
| O=C(Nc1ccccc1)OCCOc1ccc(Br)cc1 | 11.2% |
| CSCCCN1CCC(n2nccc2NC(=O)CCCc2ccccc2)CC1 | -28.5% |
| O=C(NCCc1ccccc1)/C(=C\c1cccc([N+](=O)[O-])c1)NC(=O)c1ccco1 | -50.6% |
| CCCCNC(=O)c1cc2c(=O)n3cccc(C)c3nc2n(CCN2CCOCC2)c1=N | -92.4% |
| CCN(CC)c1ccc2ccc(=O)oc2c1 | 7.92% |
| O=C(N/C(=C\c1ccc([N+](=O)[O-])cc1)C(=O)N1CCOCC1)c1ccco1 | -57.1% |
| N#Cc1ccccc1NC(=O)C1SC(=Nc2ccccc2)C(C(=O)Nc2ccc(Cl)cc2)=C1N (centres unmarked) | 6.56% |

| Structure (SMILES) | hERG current change (%, negative = inhibition) at 1uM |
| --- | --- |
| CCOC(=O)c1ccc2c(c1)n(CCCS(=O)(=O)[O-])c(/C=C/c1ccc(Cl)cc1)[n+]2CC | -7.29% |
| CCn1c(=S)sc2c(=O)[nH]c(C)nc21 | 13.5% |
| COc1ccc(/C=C/CN2CCCC(CO)(Cc3cccc(Cl)c3)C2)cc1 (centres unmarked) | 3.25% |
| N/C(Cc1ccc([N+](=O)[O-])cc1)=N\OC(=O)c1ccc([N+](=O)[O-])cc1 | -56.7% |
| O=c1[nH]c2ccccc2nc1-c1c[nH]c2ccccc12 | 17.9% |
| Cc1cc(C)n2c(Br)c(CSc3nc4ccccc4s3)nc2n1 | -19.3% |
| O=C(Nc1ccc2nc3n(c(=O)c2c1)CCCCC3)c1ccccc1[N+](=O)[O-] | 14.6% |
| CCOC(=O)c1sc(-c2ccccc2)nc1C | 9.24% |
| Cc1ccccc1-n1nnnc1SCC(=O)NCC1(N2CCOCC2)CCCCC1 | 6.3% |
| CCc1cc2c(N3CCCCC3)ncnc2s1.Cl | 5.54% |
| CC(NC(=O)C(C)N1C(=O)c2cccc([N+](=O)[O-])c2C1=O)c1ccccc1 (centres unmarked) | 14.9% |
| O=S(=O)(c1ccccc1)N(CC(O)COc1ccccc1)c1ccccc1 (centres unmarked) | 7.47% |
| CN1CCCN(CC(O)COCc2cccs2)CC1 (centres unmarked) | 5.43% |
| O=C(CN1CCN(Cc2ccc(F)cc2)CC1)Nc1nc2ccccc2s1 | -54% |
| Cc1ccccc1CN1CCC(n2nccc2NC(=O)c2cccnc2)CC1 | 4.68% |
| O=c1c(=Nc2ccccc2O)c(=O)c2ccccc12 | 17.3% |
| COc1ccc(NC(=O)NCCCN2CCC(Cc3ccccc3)CC2)cc1 | -82.2% |
| O=C(N/N=C/c1ccsc1)c1ccccn1 | 16.7% |
| CCN(Cc1ccncc1)C(=O)c1cc(COc2ccc(C)c(C)c2)on1 | -5.56% |
| CSc1ccccc1C(=O)C1CCCN(C(=O)CCc2cccnc2)C1 (centres unmarked) | 8.69% |
